Drawing on PubChem BioAssay, this text covers inhibition for 34 compounds.

Values without a mark were called inactive. Activity calls are given as the source filed them. Rule as the data show it, unless noted: active = inhibition above about 30%; inactive = the rest.

For assay [1], the target named is Nuclear receptor coactivator 3 (Homo sapiens) (UniProt Q9Y6Q9). The assay is described as follows: NCOA3 GAL4-fusion reporter inhibition – cell-based, luminescence, quadruplicate, confirmation (AID 588792;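 active = mean inhibition over 43.08%, the solvent-only control mean plus 3 SD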;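 also: 0% = DMSO treated cells and 100% = gossypol at 36 µM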). The note with it: HEK293 GAL4-SRC3 luciferase reporter, at 3.6 µM, stronger effect = higher value. In general terms: In a reporter assay the amount or activity of a reporter protein is the signal.
Sequence of Nuclear receptor coactivator 3 (Homo sapiens) (Q9Y6Q9 whole entry, looked up, the tested form may be a part): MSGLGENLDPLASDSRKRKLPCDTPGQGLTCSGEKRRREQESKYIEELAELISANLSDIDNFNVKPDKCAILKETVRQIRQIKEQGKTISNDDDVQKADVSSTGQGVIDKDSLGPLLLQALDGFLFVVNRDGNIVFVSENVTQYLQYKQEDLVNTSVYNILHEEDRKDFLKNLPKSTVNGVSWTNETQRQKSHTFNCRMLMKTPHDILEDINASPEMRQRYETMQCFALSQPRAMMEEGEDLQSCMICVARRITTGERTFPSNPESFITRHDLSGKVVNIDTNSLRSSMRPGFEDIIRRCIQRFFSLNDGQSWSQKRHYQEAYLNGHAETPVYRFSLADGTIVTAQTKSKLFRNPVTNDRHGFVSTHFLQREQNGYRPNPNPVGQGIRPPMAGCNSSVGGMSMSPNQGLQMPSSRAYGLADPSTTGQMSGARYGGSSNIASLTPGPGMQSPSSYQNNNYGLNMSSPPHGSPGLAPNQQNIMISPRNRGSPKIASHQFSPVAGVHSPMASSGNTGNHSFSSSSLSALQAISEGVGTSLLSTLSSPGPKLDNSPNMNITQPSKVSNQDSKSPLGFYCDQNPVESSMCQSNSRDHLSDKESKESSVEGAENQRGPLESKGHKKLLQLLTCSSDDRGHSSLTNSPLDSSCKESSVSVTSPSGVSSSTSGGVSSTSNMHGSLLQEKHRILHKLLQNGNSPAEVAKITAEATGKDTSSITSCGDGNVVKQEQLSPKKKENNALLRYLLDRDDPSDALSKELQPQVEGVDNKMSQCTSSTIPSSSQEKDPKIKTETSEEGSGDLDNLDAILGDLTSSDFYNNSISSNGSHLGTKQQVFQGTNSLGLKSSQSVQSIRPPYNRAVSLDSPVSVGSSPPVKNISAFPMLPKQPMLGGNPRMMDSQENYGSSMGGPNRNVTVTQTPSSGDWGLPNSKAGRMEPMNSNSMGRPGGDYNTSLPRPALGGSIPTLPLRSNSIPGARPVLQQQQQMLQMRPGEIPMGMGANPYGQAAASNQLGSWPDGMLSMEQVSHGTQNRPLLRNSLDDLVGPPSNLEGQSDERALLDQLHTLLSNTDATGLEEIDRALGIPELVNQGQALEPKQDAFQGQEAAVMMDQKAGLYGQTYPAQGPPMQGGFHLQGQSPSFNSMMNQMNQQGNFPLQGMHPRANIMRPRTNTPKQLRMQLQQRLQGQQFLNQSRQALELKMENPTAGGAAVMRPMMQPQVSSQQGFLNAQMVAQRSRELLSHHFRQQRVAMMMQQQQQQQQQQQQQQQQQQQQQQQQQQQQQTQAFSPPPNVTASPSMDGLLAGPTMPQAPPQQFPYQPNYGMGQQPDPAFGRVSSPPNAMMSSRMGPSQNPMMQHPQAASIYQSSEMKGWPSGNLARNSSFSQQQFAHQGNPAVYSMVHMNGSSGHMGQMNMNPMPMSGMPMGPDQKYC

In assay [2] the test system is transactivating tegument protein VP16 (Human herpesvirus 1), Gal4-VP16 luciferase reporter. The assay is described as follows: repression of VP16-driven luciferase reporter – cell-based, luminescence, high throughput, counter-screen for SRC3 inhibitor project (AID 588794). The note with it: mammalian cells, at 3.6 µM, stronger effect = higher value.

The term inhibition denotes the drop in the measured response relative to a control, in per cent. With `O=C(N/N=C/c1ccc(O)cc1O)c1ccc(NC(=O)C2CCCCC2)cc1`, the inhibition is 9.15% in assay [1] and 10.4% in assay [2].
For `CCN(C(=O)COC(=O)/C(=C/c1ccccc1)n1nnnc1C)C1CCCCC1`, the inhibition in assay [1] was 26.9%; in assay [2], 27%.
With `CCc1ccc(/C=C/c2c([N+](=O)[O-])c(=O)n(C)c(=O)n2C)cc1`, the inhibition in assay [1] was 39.7%; in assay [2], 41.3% (active).
As for `Cc1cc(C)c2nc3nc(C)cc(C)c3c(N)c2c1`, the inhibition in assay [1] is 24.5%; in assay [2] it was 57.9% (active).
Taken in the same sequence, the figures for `O=C(NCCNc1ccc([N+](=O)[O-])cc1C(F)(F)F)c1cccc(F)c1` were 15.4% and 12.6%.
For `COc1ccccc1N1CCN(C(=O)C2CCCN(S(=O)(=O)c3ccc4c(c3)CCCN4C(C)=O)C2)CC1` (stereo not drawn) the same measures were -12.2% and 8.25%.
For `COc1ccc(C(=O)Nc2c(-c3cccs3)c(=O)c3ccccc3n2C)cc1` the same measures were -10.2% and 7.07%.
As for `O=C(COc1ccccc1[N+](=O)[O-])Nc1ccc(N2CCN(C(=O)c3cccs3)CC2)cc1`, the inhibition was -7.09% in assay [1] and 7.15% in assay [2].
As for `CCc1cccc(CC)c1C(OC(C)=O)c1cccnc1` (stereo not drawn), the inhibition in assay [1] is -15.7%; in assay [2] it was -7.1%.
For `CCc1ccc2nc3nc(C)cc(C)c3c(N)c2c1`, the inhibition in assay [1] is 20.2%; in assay [2], 32.7% (active).
Consider `Cc1[nH]n(-c2ccccc2)c(=O)c1/C=N/Nc1nncc(-c2ccccc2)n1`, for which the inhibition was 74.3% (active) in assay [1] and 67.5% (active) in assay [2].
As to `Cc1ccc(NS(=O)(=O)c2ccc(OCC(=O)NCc3ccncc3)cc2)cc1`, the inhibition in assay [1] was 8.87%; in assay [2] it was 6.6%.
Taken in the same sequence, the figures for `CN1CCN(S(=O)(=O)c2ccc(Sc3nnnn3-c3ccccc3)c([N+](=O)[O-])c2)CC1` were 24.5% and 2.52%.
Consider `O=C(N/N=C\c1cc(Br)ccc1O)c1ccc(S(=O)(=O)N2CCCCC2)cc1`, for which the results for the inhibition in assay [1] and in assay [2] were 72.3% (active) and 74.8% (active), respectively.
`O=C(NCc1cccs1)C1CCCN(C(=O)Nc2ccccc2)C1` (stereo not drawn): the values for the inhibition in assay [1] and in assay [2] were 17.7% and 31.9% (active), respectively.
For `C/C(=N\NC(=O)c1cc(-c2cccnc2)nc2ccccc12)c1ccc(O)cc1O` the same measures were 48.4% (active) and 29.9% (active).
Taken in the same sequence, the figures for `Cc1cccc(C)c1-n1c(C)cc(/C=N\NC(=O)CC(=O)NC2CCCCC2)c1C` were -17.4% and -15.1%.
Regarding `CCOC(=O)CCCCC1C(CCCC(=O)OCC)C=NN1C` (stereo not drawn), the inhibition is -16% in assay [1] and -3.48% in assay [2].
For `Cc1ccc2c(c1)/C(=C/c1ccc(F)cc1)C(=O)N2` the same measures were 7.93% and -3.06%.
As to `CCCCC(O)(CCCC)C(=O)NN(C(=O)OCC)c1ccccc1`, the figures for the inhibition in assay [1] and in assay [2] were 11.9% and 14.8%, respectively.
As to `COc1ccc(NC(=O)c2cc(C3CC3)nc3c2cnn3C(C)C)cc1OC`, the inhibition in assay [1] is -12.8%; in assay [2], -3.62%.
Taken in the same sequence, the figures for `CCN1/C(=C/c2cc[n+](C)cc2)C=Cc2cc(C)ccc21` were 17% and 70.9% (active).
For `CC(=O)c1ccc(Nc2c3c(nc4ccccc24)CCCC3)cc1` the same measures were 32.7% and -3.62%.
Regarding `O=C(CN1C(=O)C(=O)N(C2CCCC2)C1=O)Nc1ccccc1OC(F)F`, the values for the inhibition in assay [1] and in assay [2] were 10.1% and -11.8%, respectively.
Taken in the same sequence, the figures for `O=[N+]([O-])c1ccccc1NC1CCN(Cc2ccccc2)CC1` were -4.81% and 0.87%.
Turning to `C=C(C)COc1ccc(-c2[nH]ncc2-c2ccc(OC)cc2)c(O)c1`, the inhibition in assay [1] was 7.89%; in assay [2], 14.5%.
Taken in the same sequence, the figures for `CCOC(=O)C1=C(C)N[C@@]2(O)c3ccccc3C(=O)[C@@]12O` were 2.93% and -4.31%.
Taken in the same sequence, the figures for `O=C(NCC1CCCO1)c1cccc2c1C(=O)c1ccc(N3CCC(Cc4ccccc4)CC3)cc1S2(=O)=O` (stereo not drawn) were -2.13% and 10.6%.
As for `O=C(N/N=C/c1c(O)ccc2ccccc12)c1ccc(CO)nc1`, the inhibition in assay [1] is 26.3%; in assay [2] it was 41.3% (active).
`NC(=S)N/N=C1\CCOc2ccc(Cl)cc21`: the inhibition in assay [1] was 34.6%; in assay [2], 9.88%.
For `CCc1ccc(N2CC(C(=O)N/N=C/c3cc([N+](=O)[O-])ccc3O)CC2=O)cc1` (stereo not drawn) the same measures were -9% and 9.04%.
Taken in the same sequence, the figures for `Cc1ccnc(OC(C(=O)O)C(OCc2ccccc2)(c2ccccc2)c2ccc(C(F)(F)F)cc2)n1` (stereo not drawn) were 8.84% and 12.4%.
For `c1ccc2c(c1)OCC(CNc1ncnc3sccc13)O2` (stereo not drawn) the same measures were 1.57% and 37.9% (active).
`CCOc1ccc(N2C(=O)/C(=C/c3cc(OC)c(OC)c(OC)c3)N(CC(=O)OC)C2=S)cc1`: the inhibition in assay [1] was 18.9%; in assay [2], 12.7%.
